{"source": "ChEMBL document CHEMBL4513216", "about": "“Probing the Open Global Health Chemical Diversity Library for Multistage-Active Starting Points for Next-Generation Antimalarials” (ACS Infect Dis, 2020)", "note": "The campaign covered roughly 68,000 compounds. About 2,700 (4%) showed an effect of 50% or more. This excerpt belongs to a sample that is enriched for strong results."}
{"tested_on": "Plasmodium berghei", "assay": "Screen against P. berghei liver stage (PbLuc), transformed with Luciferase, at 2uM", "format": "functional, HepG2", "details": "tested at 2 uM", "units": {"INHIBITION": "%"}}
{"smiles": "CN(C)c1ncc(-c2cc(C(=O)NCCO)n(CC3CC3)c2)cn1", "INHIBITION": 23.53}
{"smiles": "COCCN(C/C=C/c1ccccc1)Cc1ncc[nH]1", "INHIBITION": -14}
{"smiles": "OCC1(O)CCN(c2ncccc2C(F)(F)F)CC1", "INHIBITION": 65.3}
{"smiles": "Cc1cnc(CNCc2cnc(-c3ccccc3C)s2)cn1", "INHIBITION": 58.53}
{"smiles": "Cc1cc(C(=O)NCC(C)C)c2c(C3CCCN3)noc2n1", "note": "(stereo not given)", "INHIBITION": -14.61}
{"smiles": "Cc1ccc(C(=O)N2C[C@H]3CCC[C@@]3(COCc3cccnc3)C2)s1", "INHIBITION": -5.01}
{"smiles": "O=C(CO)N1CCCC2(CCC(=O)N(CC3CC3)C2)C1", "note": "(stereo not given)", "INHIBITION": 62.38}
{"smiles": "COC(=O)c1cc2n(n1)CCCN(C(=O)Cc1c[nH]c3ccccc13)C2", "INHIBITION": 19.27}
{"smiles": "c1ccc(-c2ncc(CNC3CCc4ncnn4C3)cn2)cc1", "note": "(stereo not given)", "INHIBITION": 15.31}
{"smiles": "O=C(CS(=O)(=O)c1ccc(Cl)cc1)NC1CCCc2ccccc21", "note": "(stereo not given)", "INHIBITION": 44.37}
{"smiles": "CNCC1CCC(c2cc(CN(C)C(=O)c3cnccn3)n(C)n2)CC1", "note": "(stereo not given)", "INHIBITION": 24.98}
{"smiles": "CCN(CC)C(=O)CCc1nc(-c2cnn3c(C)cc(C)nc23)no1", "INHIBITION": -23.48}
{"smiles": "O=S1(=O)CCN2C(=N1)Oc1ccc(Cl)cc12", "INHIBITION": 22.96}
{"smiles": "CC(CNC(=O)N1CCNC(=O)CC1)Cc1cccs1", "note": "(stereo not given)", "INHIBITION": 57.59}
{"smiles": "CN1CCC(c2nc3ccc(-c4cccc(F)c4)cn3n2)CC1", "INHIBITION": 20.41}
{"smiles": "Cc1ccc(Oc2cc(F)ccc2O[C@@H]2CCC[C@@H](N)[C@H]2O)cc1", "INHIBITION": 6.13}
{"smiles": "Cc1cn2nc(N3CCCC3CC(C)(C)C)sc2n1", "note": "(stereo not given)", "INHIBITION": 29.11}
{"smiles": "c1c(CN2CCCCC2)nc2n1CCNC2", "INHIBITION": 60}
{"smiles": "Cn1cc(CN(C/C=C/c2ccccc2)C2CC2)cn1", "INHIBITION": -17.37}
{"smiles": "C=c1ccoc1=C1NN=C(CNCC2CCCN2c2cccnn2)O1", "note": "(stereo not given)", "INHIBITION": -10.6}
{"smiles": "O=C(c1cccc(-n2cccn2)c1)N1CCCOC(CN2CCCC2)C1", "note": "(stereo not given)", "INHIBITION": 33.9}
{"smiles": "O=C(c1ccsc1)N1CCO[C@@H]2CN(Cc3nccs3)C[C@@H]2C1", "INHIBITION": 41.28}
{"smiles": "CC(C)Oc1ncnc2c1CCN(c1cc(C(F)(F)F)ncn1)CC2", "INHIBITION": 20.86}
{"smiles": "CCc1c(C(=O)O)nnn1-c1cc(C)cc(C)c1", "INHIBITION": -50.41}
{"smiles": "COc1ccc2c(c1)CCN(Cc1cscn1)CC2", "INHIBITION": 1.54}
{"smiles": "CC(NC(=O)NCCCn1cccn1)c1cccnc1", "note": "(stereo not given)", "INHIBITION": -8.05}
{"smiles": "COCC(NC(=O)c1ccc[nH]1)c1cccc(C(F)(F)F)c1", "note": "(stereo not given)", "INHIBITION": 11.28}
{"smiles": "Cc1cc(C)nc(NCCC(=O)NCCn2ccnc2C)n1", "INHIBITION": 28.4}
{"smiles": "Clc1ccc2oc(C3CCN(Cc4nc(C5CC5)no4)CC3)nc2c1", "INHIBITION": 10.11}
{"smiles": "OCCNc1nc(Nc2ccccc2)c2nccnc2n1", "INHIBITION": 4.64}
{"smiles": "CCc1nnc(SCC(=O)N2CCc3[nH]nc(C4CCC4)c3C2)o1", "INHIBITION": 66.4}
{"smiles": "CC(C)N1CCc2c(c(COc3cccnc3)nn2CC2CC2)C1", "INHIBITION": -0.59}
{"smiles": "CCNC(=O)C1(CC2CC(c3ccccc3OC)=NO2)CCOCC1", "note": "(stereo not given)", "INHIBITION": -2.93}
{"smiles": "Cn1nnnc1SC1CCN(c2ccccc2Cl)C1=O", "note": "(stereo not given)", "INHIBITION": 4.99}
{"smiles": "COc1ccc(CNC(=O)C(NC(=O)Cc2ccccc2)C(C)C)cn1", "note": "(stereo not given)", "INHIBITION": -129.64}
{"smiles": "CCN1CCCN(C(=O)c2cnc(OC(C)C)c(Cl)c2)CC1", "INHIBITION": -16.16}
{"smiles": "c1ncn(CCNC2CCCN(Cc3noc(C4CC4)n3)C2)n1", "note": "(stereo not given)", "INHIBITION": 54.29}
{"smiles": "Cc1ccc(CC(=O)N2CC[C@@H]3CN(CCN(C)C)CCO[C@@H]3C2)cc1", "INHIBITION": 50.96}
{"smiles": "Cc1cc(C(=O)NC(C)Cc2cccc(Cl)c2)n(C)n1", "note": "(stereo not given)", "INHIBITION": -16.65}
{"smiles": "CC(NC(=O)NCc1cccnc1N(C)C)c1ccc(F)cc1", "note": "(stereo not given)", "INHIBITION": 59.21}
